Reference: the supplement of paper PMC8728848
Shown is part of a subset that was picked to be rich in the strongest signals.

Key:
Experiment in all cases: glycan array binding signal (z-score within array); higher = stronger binding
Settings in all cases: glycan notation: IUPAC condensed, linker removed; mutation: W10H
Gal6S(b1-3)GlcNAc6S = biological target: Gal6S(b1-3)GlcNAc6S
Summary of the method: (§1)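 The Consortium for Functional Glycomics database supplied 3228 glycan arrays, of which those lacking an available protein sequence were dropped. The binding signal, a within-array Z-score, was averaged across arrays of the same protein sequence and across linkers. Negative scores can be read as non-binding.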

Gal6S(b1-4)Glc = biological target: Gal6S(b1-4)Glc
Summary of the method: as §1

Gal6S(b1-4)GlcNAc = biological target: Gal6S(b1-4)GlcNAc
Summary of the method: as §1

GalNAc(a1-3)Gal = biological target: GalNAc(a1-3)Gal
Summary of the method: as §1

GalNAc3S(b1-4)GlcNAc3S = biological target: GalNAc3S(b1-4)GlcNAc3S
Summary of the method: as §1

[1] = biological target: GlcA3S(b1-3)Gal(b1-4)GlcNAc(b1-3)Gal(b1-4)Glc
Summary of the method: as §1

[2] = biological target: Man(a1-2)Man(a1-2)Man(a1-6)[Man(a1-3)]Man
Summary of the method: as §1

[3] = biological target: Man(a1-2)Man(a1-3)[Man(a1-2)Man(a1-6)]Man
Summary of the method: as §1

[4] = biological target: Man(a1-2)Man(a1-3)[Man(a1-2)Man(a1-6)]Man(a1-6)[Man(a1-2)Man(a1-2)Man(a1-3)]Man
Summary of the method: as §1

[5] = biological target: Man(a1-2)Man(a1-3)[Man(a1-2)Man(a1-6)]Man(a1-6)[Man(a1-2)Man(a1-2)Man(a1-3)]Man(b1-4)GlcNAc(b1-4)GlcNAc
Summary of the method: as §1

[6] = biological target: Man(a1-2)Man(a1-3)[Man(a1-6)]Man(a1-6)[Man(a1-2)Man(a1-3)]Man(b1-4)GlcNAc(b1-4)GlcNAc
Summary of the method: as §1

[7] = biological target: Man(a1-2)Man(a1-6)[Man(a1-3)]Man(a1-6)[Man(a1-2)Man(a1-2)Man(a1-3)]Man
Summary of the method: as §1

[8] = biological target: Man(a1-2)Man(a1-6)[Man(a1-3)]Man(a1-6)[Man(a1-2)Man(a1-2)Man(a1-3)]Man(b1-4)GlcNAc(b1-4)GlcNAc
Summary of the method: as §1

Man(a1-3)[Man(a1-6)]Man = biological target: Man(a1-3)[Man(a1-6)]Man
Summary of the method: as §1

[9] = biological target: Man(a1-3)[Man(a1-6)]Man(a1-6)[Man(a1-2)Man(a1-3)]Man(b1-4)GlcNAc(b1-4)GlcNAc
Summary of the method: as §1

[10] = biological target: Man(a1-3)[Man(a1-6)]Man(a1-6)[Man(a1-3)]Man(b1-4)GlcNAc(b1-4)GlcNAc
Summary of the method: as §1

[11] = biological target: Man(a1-3)[Man(a1-6)]Man(b1-4)GlcNAc(b1-4)GlcNAc
Summary of the method: as §1

[12] = biological target: Neu5Ac(a2-3)Gal(b1-3)GalNAc(b1-3)Gal(a1-4)Gal(b1-4)Glc
Summary of the method: as §1

[13] = biological target: Neu5Ac(a2-3)Gal(b1-3)GalNAc(b1-4)Gal(b1-4)Glc
Summary of the method: as §1

[14] = biological target: Neu5Ac(a2-3)Gal(b1-3)GlcNAc(b1-2)Man(a1-3)[GlcNAc(b1-4)][Neu5Ac(a2-3)Gal(b1-3)GlcNAc(b1-2)Man(a1-6)]Man(b1-4)GlcNAc(b1-4)GlcNAc
Summary of the method: as §1

[15] = biological target: Neu5Ac(a2-3)Gal(b1-3)GlcNAc(b1-3)GalNAc
Summary of the method: as §1

Neu5Ac(a2-3)Gal(b1-4)Glc = biological target: Neu5Ac(a2-3)Gal(b1-4)Glc
Summary of the method: as §1

[16] = biological target: Neu5Ac(a2-3)Gal(b1-4)[Fuc(a1-3)]GlcNAc6S
Summary of the method: as §1

[17] = biological target: Neu5Ac(a2-6)Gal(b1-4)GlcNAc(b1-3)Gal(b1-4)GlcNAc(b1-3)Gal(b1-4)GlcNAc
Summary of the method: as §1

[18] = biological target: Neu5Ac(a2-8)Neu5Ac(a2-3)[GalNAc(b1-4)]Gal(b1-4)Glc
Summary of the method: as §1

[19] = biological target: Neu5Ac(a2-8)Neu5Ac(a2-8)Neu5Ac(a2-8)Neu5Ac(a2-3)[GalNAc(b1-4)]Gal(b1-4)Glc
Summary of the method: as §1

[20] = biological target: Neu5Gc(b2-6)Gal(b1-4)GlcNAc
Summary of the method: as §1

B1: Banana lectin (Musa acuminata) (protein)
chain: MNGAIKVGAHGGNGGSAFDMGPAYRIISVKIFSGDVVDGVDVTFTYYGKTETRHYGGSGGTPHEIVLQEGEYLVGMAGEVANYHGAVVLGKLGFSTNKKAYGPFGNTGGTPFSLPIAAGKISGFFGRGGKFLDAIGVYLEPLEHHHHHH
glycan array binding signal (z-score) (Gal6S(b1-3)GlcNAc6S): -0.174 | glycan array binding signal (z-score) (Gal6S(b1-4)Glc): -0.156 | glycan array binding signal (z-score) (Gal6S(b1-4)GlcNAc): -0.124 | glycan array binding signal (z-score) (GalNAc(a1-3)Gal): -0.158 | glycan array binding signal (z-score) (GalNAc3S(b1-4)GlcNAc3S): -0.165 | glycan array binding signal (z-score) [1]: -0.164 | glycan array binding signal (z-score) [2]: 7.33 | glycan array binding signal (z-score) [3]: 2.86 | glycan array binding signal (z-score) [4]: 6.5 | glycan array binding signal (z-score) [5]: 2.96 | glycan array binding signal (z-score) [6]: 9.34 | glycan array binding signal (z-score) [7]: 5.18 | glycan array binding signal (z-score) [8]: 6.56 | glycan array binding signal (z-score) (Man(a1-3)[Man(a1-6)]Man): 2.82 | glycan array binding signal (z-score) [9]: 13.5 | glycan array binding signal (z-score) [10]: 3.07 | glycan array binding signal (z-score) [11]: 6.6 | glycan array binding signal (z-score) [12]: -0.167 | glycan array binding signal (z-score) [13]: -0.186 | glycan array binding signal (z-score) [14]: -0.163 | glycan array binding signal (z-score) [15]: -0.169 | glycan array binding signal (z-score) (Neu5Ac(a2-3)Gal(b1-4)Glc): -0.159 | glycan array binding signal (z-score) [16]: -0.176 | glycan array binding signal (z-score) [17]: -0.171 | glycan array binding signal (z-score) [18]: -0.146 | glycan array binding signal (z-score) [19]: -0.153 | glycan array binding signal (z-score) [20]: -0.185
